Test results: PubChem BioAssay (NCI)
This is part of a sample that, as a whole, favours compounds with a hit. Of some 83,000 tested, about 20% had one in any assay.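 Growth was measured after 48 h exposure to one concentration of compound in 96-well plates. Values under 10 count as active.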 Values without a mark were called inactive. Activity calls are given as the source filed them.

What follows are molecules tested on HL-60(TB) leukemia (assay: NCI-60 one-dose screen, 48 h (100 = growth as untreated, 0 = no growth, -100 = all killed)). Conditions: 10 µM unless noted.

SMILES | growth
CCOC(=O)c1ccc(C(C)(C)C)cc1 | 90.4%
COc1ccc(CN2C(=O)OC(C)(COC(C)=O)C2=O)cc1 (stereo not given) | 101%
COc1ccc(-c2nn(-c3cccc(Cl)c3)cc2-c2c(C#N)c(=O)n3[nH]c(-c4ccc(C)cc4)nc3c2C#N)cc1 | 61.7%
COc1ccc(-c2nc(SC)nc(N3CCOCC3)c2C#N)cc1 | 94%
Cc1oc2nc[nH]c(=O)c2c1C(=O)/C=C/c1ccc(Cl)cc1Cl | 7.83% (active)
COc1ccc(Oc2[nH]n(C3=Nc4ccccc4Sc4ccccc43)c(=O)c2C#N)cc1 | 112%
COc1ccc(-n2c(=O)n(-c3ccc(-c4nc5ccc(F)cc5s4)cc3)c(=O)c3cccnc32)cc1 | 102%
NS(=O)(=O)c1cnccc1-n1ccc(=O)c(S(N)(=O)=O)c1 | 55.9%
O=C1Nc2ccc(Br)cc2C12Oc1ccccc1C1CC(c3ccc(F)cc3)=NN12 (stereo not given) | 92.9%
O=c1c2ccccc2n2cnc3ccc(Cl)c1c32 | 82.6%
CCOC(=O)n1cc(-c2nonc2-c2cn(C)c3ccc(OC)cc23)c2cc(F)ccc21 | 99.7%
CC(CO)(CO)C(=O)O | 108%
COC(=O)[C@H]1Cc2c([nH]c3ccccc23)[C@H](c2ccc3c(c2)OCO3)N1 | 98.6%
Cn1c(C(=O)c2cccc3ccccc23)nc2ccccc21 | 3.94% (active)
Cc1ccccc1Nc1cc(O)c2c(=O)cc(-c3ccccc3)oc2c1 | 8.58% (active)
COc1ccc(-c2ccc3c(N4CCOC[C@@H]4C)nc(N4CCOC[C@@H]4C)nc3n2)cc1CO | 22.6%
CC(=O)c1cc(C(=O)c2ccc3c(c2)Sc2ccccc2N3)c2cc(C)ccn12 | 2.96% (active)
O=C(/C=C/c1cccc(Cl)c1Cl)Nc1ncc(Cc2ccccc2Cl)s1 | -3.06% (active)
CC(=O)c1ccc(NS(=O)(=O)c2ccc([N+](=O)[O-])cc2)cc1 | 90.3%
CN(Cc1cnc2nc(N)nc(N)c2n1)c1c(Cl)cc(C(=O)NC(CCC(=O)O)C(=O)O)cc1Cl (stereo not given) | 18.6%

SMILES | growth
Nc1ccc(Oc2ccccc2)c(Cl)c1 | 119%
C#Cc1cccc(NC(=O)C2CCCN(C(=O)CCl)C2)c1 (stereo not given) | 34% [8.25 µM]
Clc1ccccc1CNc1c2ccccc2nc2ccccc12 | 13.6%
COC(=O)[C@]12CC[C@@H](C)[C@H](C)[C@@H]1C1=CC(=O)[C@@H]3[C@@]4(C)C[C@@H](O)[C@H](O)[C@@]5(C)COC(=C45)C[C@@]3(C)[C@]1(C)CC2 | 41.9%
COC(=O)[C@]12CC[C@@H](C)[C@H](C)[C@@H]1C1=CC[C@@H]3[C@@]4(C)C(C=O)=C[C@@](C)(COS(C)(=O)=O)C4=CC[C@@]3(C)[C@]1(C)CC2 | -34.8% (active)
O=C(NC(=S)Nc1ccc(Cl)cc1)c1ccccc1 | 60.5%
COC(=O)/C=C/c1cc(OC(C)=O)c2c(c1)C(C(=O)OC)C(c1ccc(OC(C)=O)c(OC(C)=O)c1)O2 (stereo not given) | -35% (active)
C/C(=C(/c1ccccc1)c1ccc(OCC(O)CNCCN2CCOCC2)cc1)c1ccccc1 (stereo not given) | 29%
COc1cc2oc(-c3cccc(C(=O)Nc4ccccc4)c3)cc(=O)c2c(O)c1OC | 92.7%
COc1cc(NC(C)CCCNC(=O)CCC(=O)NCCCNCCCCCCCCCCNCCCNC(=O)CCC(=O)NCCCC(C)Nc2cc(OC)cc3cccnc23)c2ncccc2c1 (stereo not given) | 58.2% [8 µM]
CC1CC2Oc3ccc(Cl)cc3C(=O)N2O1 (stereo not given) | 110%
COc1ccc(C2=NN(c3ccc(S(N)(=O)=O)cc3)C(c3ccc(Cl)cc3)C2)c(O)c1 (stereo not given) | 29.9%
O=C(Nc1ccc(I)cc1F)c1cc(F)ccc1O | -30.7% (active)
COc1ccc(C2CC(c3ccc(Nc4nc(Nc5ccc(F)cc5)nc(Nc5ccc(F)cc5)n4)cc3)=NN2C(C)=O)cc1 (stereo not given) | 17.1%
COc1ccc2oc(=O)cc(Cn3cc(Cn4cnc5c4c(=O)n(C)c(=O)n5C)nn3)c2c1 | 107%
CCCCC(=O)N/N=C/c1cc(I)cc(I)c1O | 4.46% (active)
CCOC(=O)c1cc(C(=O)c2cc(OC)cc(OC)c2)n2ccc3ccccc3c12 | 103%
CCCCN1CCN(c2ccc3nc(-c4ccc5nc(-c6ccc(C(F)(F)F)cc6)[nH]c5c4)[nH]c3c2)CC1 | -58.7% (active)
C/C(=N/N=C(N)N)c1ccc(Cl)cc1 | 171%
Cn1nc(N)c2cc([C@@H]3Nc4ccc5[nH]ncc5c4[C@H]4C5CCC(C5)[C@@H]34)ccc21 (stereo not given in full) | -16.6% (active)
